Article PMC12670160, “A drug-repurposing screen of FDA- and EMA-approved drugs identifies two NF-κB inhibitors active against eumycetoma” (Journal of Antimicrobial Chemotherapy, 2025)
Counter-ions that a name gives are not always drawn. Like-named read-outs stand apart in the source and are kept apart here. The campaign covered roughly 5,300 compounds. About 130 (2.5%) showed an effect of 50% or more. Shown is part of a subset that was picked to be rich in strong results.

System: M. mycetomatis strain mm55
Conditions: primary screen, metabolic activity vs growth control, 96 h, 2 µM, inhibitor
[1] = Madurella mycetomatis metabolic activity at 2µM (%)

SMILES	% viability [%]	% viability [1] [%]
C[C@H](NC(=O)C(C)(C)Oc1ccc(C(F)(F)F)cn1)[C@@H](Cc1ccc(Cl)cc1)c1cccc(C#N)c1 [ONC0002066, taranabant]	72.16	
N[C@H](CSC(c1ccccc1)(c1ccccc1)c1ccccc1)C(=O)O [ONC0001742, strityllcysteine]	48.39	
C[C@@H]1NC(C)(C)CO[C@@]1(O)c1cccc(Cl)c1 [ONC0001157, radafaxine hydrochloride]	85.48	
COc1cc(-n2c(S)nc3ccccc3c2=O)c(Cl)cc1Cl [ONC0004315, mdivi1]	127.2	
CCN(CCCOc1ccc2c(Nc3cc(CC(=O)Nc4cccc(F)c4)n[nH]3)ncnc2c1)CCOP(=O)(O)O [ONC0002222, azd1152]	73.5	
CC/C(=C(\c1ccc(O)cc1)c1ccc(OCCNC)cc1)c1ccccc1 [ONC0004522, endoxifen hcl]	48.7	
CC(C)(C)c1cc(C=C(C#N)C#N)cc(Br)c1O [ONC0004740, ag1024]	105.8	
C/C=C1\NC(=O)[C@H]2CSSCC/C=C/[C@H](CC(=O)N[C@H](C(C)C)C(=O)N2)OC(=O)[C@H](C(C)C)NC1=O [ONC0000722, romidepsin]	49.6	
CCCN1CCO[C@@H]2c3cc(O)ccc3OC[C@H]21 [ONC0000309, pd128907]	42.57	
C/C=C/C1=C(C(=O)O)N2C(=O)[C@@H](NC(=O)[C@H](N)c3ccc(O)cc3)[C@H]2SC1 [ONC0004213, cefprozil]	75.17	
[H]/N=C(/N)c1ccc(NCc2nc3cc(C(=O)N(CCC(=O)O)c4ccccn4)ccc3n2C)cc1 [ONC0004940, bibr 953 dabigatran etexilate pradaxa]	81.22	
CCOC(=O)Nc1c[n+](N2CCOCC2)no1 [ONC0000636, molsidomine]	75.33	
Cc1cccc(C)c1NC(=O)CN1CCN(CCCC(c2ccc(F)cc2)c2ccc(F)cc2)CC1 [ONC0002360, lidoflazine]	112.8	
C[C@H]1c2cccc(O)c2C(=O)C2C(=O)[C@]3(O)C(=O)C(C(N)=O)C(=O)[C@@H](N(C)C)[C@@H]3[C@@H](O)[C@@H]21 (stereo partly drawn) [ONC0000682, doxycycline hydrochloride]	94.49	
[2H]C([2H])([2H])C(=O)Nc1c(I)c(C(=O)O)c(I)c(C(=O)NC)c1I [ONC0002149, iothalamic acidd3]	66.44	
CC1=NN(c2ccc(C)c(C)c2)C(=O)/C1=N/Nc1cccc(-c2cccc(C(=O)O)c2)c1O [ONC0004936, eltrombopag olamine]	85.22	
CCOC(=O)NNc1ccc(N(CC)CC(C)O)nn1 (stereo not drawn) [ONC0001944, cadralazine]	72.29	
O=C(O)c1ccccc1Nc1cccc(OCc2ccc3ccccc3n2)c1 [ONC0001414, sr2640]	39.31	
CCCC[C@H](NC(=O)[C@@H]1[C@@H]2[C@H](CN1C(=O)[C@@H](NC(=O)NC1(CS(=O)(=O)C(C)(C)C)CCCCC1)C(C)(C)C)C2(C)C)C(=O)C(=O)NC1CC1 [ONC0000734, narlaprevir]	68.03	
O=C(O)Cc1ccc2c(c1)C(=O)c1ccccc1CO2 [ONC0003681, isoxepac]	47.44	

SMILES	% viability [%]	% viability [1] [%]
O[C@H]([C@H](O)[C@@H]1CO1)[C@H]1CO1 [ONC0001201, val083]	107	
COc1ccc(-c2cnc3c(-c4cccc5ncccc45)cnn3c2)cc1 [ONC0002277, chr6494]		84.04
C[C@@]1(c2nc3c(C(N)=O)cccc3[nH]2)CCCN1 [ONC0004676, abt888 veliparib]	121	
C[C@]12C=CC(=O)C=C1CCC1C2[C@@H](O)C[C@@]2(C)C1CC[C@]2(O)C(=O)CO (stereo partly drawn) [ONC0005351, prednisolone]	112.6	
O=C(Nc1nc(-c2cc(Cl)cs2)c(N2CCN(C3CCCCC3)CC2)s1)c1cnc(N2CCC(C(=O)O)CC2)c(Cl)c1 [ONC0002265, avatrombopag]	50.97	
CC1(C)OC2(C)C(O)CC1CC2O (stereo not drawn) [ONC0003817, epomediol]	42.26	
CO[C@H]1/C=C/O[C@@]2(C)Oc3c(C)c(O)c4c(O)c(c(/C=N/N5CCN(C6CCCC6)CC5)c(O)c4c3C2=O)NC(=O)/C(C)=C\C=C\[C@H](C)[C@H](O)[C@@H](C)[C@@H](O)[C@@H](C)[C@H](OC(C)=O)[C@@H]1C [ONC0002002, rifapentine]	77.39	
Cc1ccc(OC[C@@H](O)[C@H](C)NC(C)C)c2c1CCC2 [ONC0001929, ici118551]	52.35	
O=C(O)CN(CCN(CC(=O)O)CC(=O)O)CCN(CC(=O)O)CC(=O)O [ONC0005602, pentetic acid]		107.7
Cc1ccc(-c2ccc(C)cn2)nc1 [ONC0002143, abametapir]	65.91	
CC(C)NCC(O)c1ccc(O)c(O)c1 (stereo not drawn) [ONC0000608, isoproterenol hydrochloride]	81.88	
Cc1nc2cc(-n3ncc(C(=O)c4cc5ccccc5[nH]4)c3N)ccc2[nH]1 [ONC0004455, ch5183284 debio1347]	110.2	
O=C(O)CCn1c2c(c3ccccc31)C[C@H](NS(=O)(=O)c1ccc(F)cc1)CC2 [ONC0000918, ramatroban]	93.57	
COc1cc(CC2NCCc3cc(O)c(O)cc32)cc(OC)c1OC (stereo not drawn) [ONC0002165, trimethoquinol]	66.75	
CCCCCC(C)N (stereo not drawn) [ONC0003207, tuaminoheptane sulfate]	110.6	
CS(=O)(=O)c1ccc(-c2cnc(N)c(C(=O)Nc3ccccc3)n2)cc1 [ONC0004547, ve821]	76.73	
CN1CCC2=C(C1)c1ccccc1Cc1ccccc12 [ONC0005445, setiptiline]	113.1	
O=C(NC1CCNCC1)[C@@H]1CC[C@@H]2CN1C(=O)N2OS(=O)(=O)O [ONC0001257, relebactam]	62.24	
Clc1ccc(C(Cn2ccnc2)OCc2csc3c(Cl)cccc23)c(Cl)c1 (stereo not drawn) [ONC0005215, sertaconazole nitrate]	82	
Cc1cc(O)c2c(c1)C(=O)c1cccc(O)c1C2=O [ONC0005265, chrysophanic acid chrysophanol]	118.5	

SMILES	% viability [%]	% viability [1] [%]
CCCCCCCCCCCCCCCC(=O)OC[C@H](O)[C@H]1OC(=O)C(=O)C1O (stereo partly drawn) [ONC0004072, ascorbyl palmitate]	135.5	
CC/C(=C(/CC)c1ccc(O)cc1)c1ccc(O)cc1 [ONC0003197, diethylstilbestrol]	93.2	
CCCN1CCC[C@H](c2cccc(O)c2)C1 [ONC0002744, r33hydroxyphenylnpropylpiperidine hydrochloride]	58.06	
C[n+]1cccc(C(=O)O)c1 [ONC0003448, trigonellinehcl]	47.48	
Cc1cnc(NC(=O)c2cc(Oc3cnc(C(=O)N(C)C)nc3)c3cc(C)oc3c2)cn1 [ONC0005563, pf04937319]	103.7	
CC(=O)[C@@]12OC(C)(c3ccccc3)O[C@@H]1C[C@H]1[C@@H]3CCC4=CC(=O)CC[C@]4(C)[C@H]3CC[C@@]12C (stereo partly drawn) [ONC0002369, algestoneacetophenide]	99.76	
Oc1cccc(Nc2ccc(Nc3cccc(O)c3)nn2)c1 [ONC0002962, 363hydroxyphenylaminopyridazin3ylaminophenol]	67.52	
O=C(O)c1ccccn1 [ONC0003765, picolinicacid]	105.8	
CCOc1cc(C(C)(C)C)ccc1C1=NC(C)(c2ccc(Cl)cc2)C(C)(c2ccc(Cl)cc2)N1C(=O)N1CCN(CCCS(C)(=O)=O)CC1 (stereo not drawn) [ONC0004446, rg7112 ro5045337]	112.9	
CCCCCCCNS(=O)(=O)c1cccc2c(Cl)cccc12 [ONC0003431, sc10]	68.77	
NC(N)=Nc1nc(CSCCC(N)=NS(N)(=O)=O)cs1 [ONC0003248, famotidine]	89.34	
CN1C(=O)C(Cc2c[nH]c3ccccc23)NC1=S (stereo not drawn) [ONC0003684, necrostatin1]	40.84	
NCCNc1ccc(NCCN)c2c1C(=O)c1ccncc1C2=O.O=C(O)/C=C\C(=O)O.O=C(O)/C=C\C(=O)O [ONC0000916, pixantrone dimaleate]	85.22	
CN1CCC2=C(C1)C(c1ccccc1)c1ccccc12 (stereo not drawn) [ONC0001922, phenindamine]	47.96	
c1cc(Nc2cc(C3CC3)[nH]n2)nc(Nc2ccc3[nH]cnc3c2)n1 [ONC0003009, apy29]	67.52	
CC(C)(C)c1cc(/C=C(\C#N)C(N)=S)cc(C(C)(C)C)c1O [ONC0005258, tyrphostin ag 879 ag 879]	127.6	
CC1(C)[C@@H]2C[C@H]1[C@@](C)(O)[C@@H](O)C2 [ONC0005321, pinanediol]	118.6	
C=C(NNC(=S)NNC(=S)Nc1ccccc1Cl)c1ccccn1 [ONC0001982, n2chlorophenyl22e212pyridinylethylidenehydrazinocarbothioylhydrazinecarbothioamide]	78.69	
COc1ccc(CCCOC(Cn2ccnc2)c2ccc(OC)cc2)cc1 (stereo not drawn) [ONC0000065, skf96365]	143.6	
CC1(C)S[C@@H]2C(N3C(=O)[C@@H](c4ccccc4)NC3(C)C)C(=O)N2[C@H]1C(=O)O (stereo partly drawn) [ONC0000520, hetacillin potassium]	62.89	
